Consider 11 molecules from PubChem BioAssay (NCI).

Compounds without any hit were thinned out: in the full panel of roughly 83,000, 20% have a hit.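 How to read the values: 0–100, growth inhibition (40 = 60% inhibited); 0, no net growth; -100 to 0, cell death (-40 = 40% of starting cells died; -100 = all dead).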 Unmarked numbers belong to inactive results. Activity calls are given as the source filed them. Rule for the calls: active = growth percent below 10; inactive = the rest.

Among the test systems are NCI-H23 lung; NCI-H226 lung; NCI-H322M lung; HOP-62 NSCLC; NCI-H460 lung; HOP-92 NSCLC; NCI-H522 lung; A549/ATCC NSCLC; 786-0 renal; COLO 205 colon.
Assay in all cases: NCI-60 one-dose screen, 48 h (100 = growth as untreated, 0 = no growth, -100 = all killed)

On to `C[C@H]1[C@@H](CC(=O)N[C@@H](Cc2coc3ccccc23)B(O)O)O[C@@H]2OC3(C)CC[C@H]4[C@H](C)CC[C@@H]1[C@@]24O3`, for which the growth is 18.6% with NCI-H23 lung (10 µM unless noted); -15.5% (active) with NCI-H226 lung (10 µM unless noted); 74.9% with NCI-H322M lung (10 µM unless noted); 6.31% (active) in the experiment on HOP-62 NSCLC (10 µM unless noted); 17% in the experiment on NCI-H460 lung (10 µM unless noted); 23.2% in the experiment with HOP-92 NSCLC (10 µM unless noted). Moreover, the growth was -50% (active) with NCI-H522 lung (10 µM unless noted), 31.6% with A549/ATCC NSCLC (10 µM unless noted), 17.1% in the experiment with 786-0 renal (10 µM unless noted) and 23% with COLO 205 colon (10 µM unless noted).

On to `O=S(=O)(c1nc(-c2ccc(Br)cc2)oc1-c1ccc(Cl)cc1)N1CCCC(O)C1` (stereo not given), for which the growth in the experiment with NCI-H23 lung (10 µM unless noted) is 47.3%; with NCI-H226 lung (10 µM unless noted), 60.4%; in the experiment with NCI-H322M lung (10 µM unless noted), 78.3%; in the experiment with HOP-62 NSCLC (10 µM unless noted), 102%; in the experiment with NCI-H460 lung (10 µM unless noted), 34.1%; in the experiment on HOP-92 NSCLC (10 µM unless noted) it was -14.5% (active). The growth with NCI-H522 lung (10 µM unless noted) was 49.2%; in the experiment on A549/ATCC NSCLC (10 µM unless noted), 47.6%; in the experiment on 786-0 renal (10 µM unless noted) it was 58.9%; in the experiment with COLO 205 colon (10 µM unless noted), 81%.

As for `CCCSc1nnc(-c2c(C)nc3sccn23)o1`, the growth with NCI-H23 lung (10 µM unless noted) was 90.5%; in the experiment on NCI-H226 lung (10 µM unless noted) it was 66.6%; with NCI-H322M lung (10 µM unless noted) it was 73.9%; with HOP-62 NSCLC (10 µM unless noted), 112%; in the experiment on NCI-H460 lung (10 µM unless noted), 97.9%; with HOP-92 NSCLC (10 µM unless noted), 73.8%. Also, the growth in the experiment on NCI-H522 lung (10 µM unless noted) was 98.7%; in the experiment on A549/ATCC NSCLC (10 µM unless noted), 98.2%; with 786-0 renal (10 µM unless noted), 92.8%; with COLO 205 colon (10 µM unless noted), 118%.

`O=C(N/N=C/c1ccc(B(O)O)s1)c1[nH]c2ccc(Br)cc2c1-c1ccccc1`: the growth with NCI-H23 lung (10 µM unless noted) was -94.9% (active); with NCI-H226 lung (10 µM unless noted) it was -45.2% (active); with NCI-H322M lung (10 µM unless noted), -79.1% (active); in the experiment on HOP-62 NSCLC (10 µM unless noted) it was -69.8% (active); in the experiment with NCI-H460 lung (10 µM unless noted), -76% (active); in the experiment on HOP-92 NSCLC (10 µM unless noted) it was -60.2% (active). Further, the growth in the experiment with NCI-H522 lung (10 µM unless noted) was -83% (active); in the experiment on A549/ATCC NSCLC (10 µM unless noted), -62.8% (active); in the experiment with 786-0 renal (10 µM unless noted), -66.2% (active); in the experiment with COLO 205 colon (10 µM unless noted), -81.8% (active).

For `N#Cc1ccc(C(=O)CSc2nc3c(c(Nc4ccc(S(N)(=O)=O)cc4)n2)CCC3)cc1`, the growth in the experiment on NCI-H23 lung (10 µM unless noted) was -0.896% (active); in the experiment with NCI-H226 lung (10 µM unless noted) it was 54.1%; in the experiment with NCI-H322M lung (10 µM unless noted), 75.3%; in the experiment with HOP-62 NSCLC (10 µM unless noted) it was 1.39% (active); in the experiment on NCI-H460 lung (10 µM unless noted) it was 39.6%; in the experiment on HOP-92 NSCLC (10 µM unless noted), 14.1%. In addition, the growth in the experiment on NCI-H522 lung (10 µM unless noted) is 44.6%; in the experiment with A549/ATCC NSCLC (10 µM unless noted), 50%; in the experiment on 786-0 renal (10 µM unless noted), -22.3% (active); in the experiment on COLO 205 colon (10 µM unless noted), 87.2%.

For the molecule `CC/C(=C(/c1ccc(O)cc1)c1ccc(OCCN(C)C(=O)COCCOCCNC(=O)c2ccc3c(c2)CN([C@@H]2CCC(=O)NC2=O)C3=O)cc1)c1ccccc1`, the growth in the experiment with NCI-H23 lung (1 µM) was 99%; with NCI-H23 lung (10 µM), 97%; in the experiment with NCI-H226 lung (1 µM), 89.4%; in the experiment with NCI-H226 lung (10 µM) it was 65.4%; in the experiment on NCI-H322M lung (1 µM), 101%; in the experiment with NCI-H322M lung (10 µM) it was 85.2%. Further, the growth in the experiment with HOP-62 NSCLC (1 µM) was 93.4%; in the experiment on HOP-62 NSCLC (10 µM), 81%; in the experiment on NCI-H460 lung (1 µM), 111%; in the experiment on NCI-H460 lung (10 µM), 114%; in the experiment on HOP-92 NSCLC (1 µM) it was 26.9%; in the experiment on HOP-92 NSCLC (10 µM) it was 18.2%. The growth is 91.7% with NCI-H522 lung (1 µM); 90% in the experiment on NCI-H522 lung (10 µM); 89.4% in the experiment with A549/ATCC NSCLC (1 µM); 85.3% in the experiment with A549/ATCC NSCLC (10 µM); 94% with 786-0 renal (1 µM); 96.7% in the experiment on 786-0 renal (10 µM). For the same molecule, the growth with COLO 205 colon (1 µM) was 91.3%; in the experiment with COLO 205 colon (10 µM), 79.3%.

`COc1ccc(N=Nc2c(N)nn3c(N)c(C#N)c(-c4ccc(C)cc4)nc23)cc1`: the growth was 62.9% with NCI-H23 lung (10 µM unless noted); 54.7% in the experiment with NCI-H226 lung (10 µM unless noted); 78.7% in the experiment with NCI-H322M lung (10 µM unless noted); 63.6% in the experiment on HOP-62 NSCLC (10 µM unless noted); 26.6% in the experiment on NCI-H460 lung (10 µM unless noted); 19.4% in the experiment with HOP-92 NSCLC (10 µM unless noted). Moreover, the growth with NCI-H522 lung (10 µM unless noted) was 48.9%; in the experiment with A549/ATCC NSCLC (10 µM unless noted), 43.3%; with 786-0 renal (10 µM unless noted), 80.9%; in the experiment on COLO 205 colon (10 µM unless noted), 85.6%.

As to `O=C(N/N=C/c1c[nH]c2ccccc12)Nc1ccccc1Cl`, the growth with NCI-H23 lung (10 µM unless noted) is 1.51% (active); in the experiment with NCI-H226 lung (10 µM unless noted), 19.8%; in the experiment on NCI-H322M lung (10 µM unless noted), 41.7%; in the experiment with HOP-62 NSCLC (10 µM unless noted), 18.4%; in the experiment on NCI-H460 lung (10 µM unless noted), 1.98% (active); with HOP-92 NSCLC (10 µM unless noted) it was 3.23% (active). Also, the growth was -41.8% (active) with NCI-H522 lung (10 µM unless noted), 15.2% with A549/ATCC NSCLC (10 µM unless noted), -41.4% (active) in the experiment on 786-0 renal (10 µM unless noted) and -39.7% (active) with COLO 205 colon (10 µM unless noted).

In the case of `O=C(Nc1ccc(Br)cc1)Nc1ccc(-c2ccc3c(c2)NC(=O)/C3=C\c2ccc[nH]2)cc1`, the growth was 30.7% in the experiment with NCI-H23 lung (10 µM unless noted); 66.2% in the experiment on NCI-H226 lung (10 µM unless noted); 46.1% in the experiment on NCI-H322M lung (10 µM unless noted); 53.1% in the experiment on HOP-62 NSCLC (10 µM unless noted); 8.75% (active) in the experiment with NCI-H460 lung (10 µM unless noted); 92.1% with HOP-92 NSCLC (10 µM unless noted). The growth in the experiment on NCI-H522 lung (10 µM unless noted) was 24.1%; in the experiment with A549/ATCC NSCLC (10 µM unless noted), 37.7%; with 786-0 renal (10 µM unless noted) it was 61%; in the experiment on COLO 205 colon (10 µM unless noted) it was 57.2%.

Regarding `CC/C(=C(\c1ccc(O)cc1)c1ccc(OCCN(C)C(=O)COCCNC(=O)Cc2ccc3c(c2)CN([C@@H]2CCC(=O)NC2=O)C3=O)cc1)c1ccccc1`, the growth in the experiment on NCI-H23 lung (1 µM) was 102%; in the experiment with NCI-H23 lung (10 µM) it was 86.6%; in the experiment on NCI-H226 lung (1 µM) it was 77.4%; with NCI-H226 lung (10 µM) it was 6.46% (active); in the experiment with NCI-H322M lung (1 µM) it was 77.5%; with NCI-H322M lung (10 µM) it was 37.9%. For the same molecule, the growth with HOP-62 NSCLC (1 µM) was 72%; in the experiment on HOP-62 NSCLC (10 µM) it was 16.2%; in the experiment with NCI-H460 lung (1 µM), 124%; with NCI-H460 lung (10 µM), 106%; in the experiment with HOP-92 NSCLC (1 µM) it was 8.46% (active); with HOP-92 NSCLC (10 µM), -0.223% (active). Besides, the growth in the experiment on NCI-H522 lung (1 µM) was 92.2%; in the experiment on NCI-H522 lung (10 µM) it was 95.3%; in the experiment on A549/ATCC NSCLC (1 µM) it was 95.7%; in the experiment with A549/ATCC NSCLC (10 µM), 75.2%; with 786-0 renal (1 µM), 94%; in the experiment with 786-0 renal (10 µM) it was 90.6%. Further, the growth in the experiment on COLO 205 colon (1 µM) was 72.2%; with COLO 205 colon (10 µM) it was 33.8%.

Turning to `O=C(CSc1nc2sc3c(c2c(=O)n1-c1ccc(Cl)cc1)CCCC3)NNC(=O)c1ccc(Br)cc1`, the growth was 55.6% with NCI-H23 lung (10 µM unless noted); 45.2% in the experiment on NCI-H226 lung (10 µM unless noted); 52.7% in the experiment on NCI-H322M lung (10 µM unless noted); 17% with HOP-62 NSCLC (10 µM unless noted); 76.9% in the experiment with NCI-H460 lung (10 µM unless noted); 61.2% with HOP-92 NSCLC (10 µM unless noted). The growth is 64.4% in the experiment with NCI-H522 lung (10 µM unless noted), 82.6% with A549/ATCC NSCLC (10 µM unless noted), 98.5% with 786-0 renal (10 µM unless noted) and 120% in the experiment with COLO 205 colon (10 µM unless noted).
